Hits are enriched below; roughly 3.5% of the tested compounds scored in any of these assays.
FBW7 act: activators of human E3 ligase FBW7. AID 1259310. AlphaScreen FBW7–phospho-cyclin E peptide binding, activator screen. Q969H0. 650,000 compounds, 0.13% hits. normalized activity (activation), % at 26.1 µM; in the data active means normalized activity above about 1.9%;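 further: purified mutant Fbw7 with reduced substrate affinity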
TEAD-YAP block: TEAD-YAP interaction inhibition | HEK-TIYL cells, TEAD-Gal4/YAP UAS-luciferase luminescence | 640,000 compounds, 1.4% hits | inhibition, % at 9.12 µM; in the data active means inhibition above about 32%;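 further: 0% = median of test compound wells and 100% = reference inhibitor wells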
GPR151 ag: activators of human GPR151; PathHunter beta-arrestin GPR151 cells, luminescence; AID 1508602; activation, % at 11.2 µM; 650,000 compounds, 1% hits; Q8TDV0; in the data active means activation above about 4.9%;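 further: 0% = median of compound wells and 100% = cells with positive control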
MITF inh: human MITF inhibition, primary screen | O75030 | 650,000 compounds, 0.91% hits | AlphaScreen MITF homodimerization, bead proximity signal | AID 1259374 | inhibition, % at 2.6 µM; in the data active means inhibition above about 50%;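 further: 0% = vehicle wells with protein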
Target sequence (O75030 whole entry, looked up): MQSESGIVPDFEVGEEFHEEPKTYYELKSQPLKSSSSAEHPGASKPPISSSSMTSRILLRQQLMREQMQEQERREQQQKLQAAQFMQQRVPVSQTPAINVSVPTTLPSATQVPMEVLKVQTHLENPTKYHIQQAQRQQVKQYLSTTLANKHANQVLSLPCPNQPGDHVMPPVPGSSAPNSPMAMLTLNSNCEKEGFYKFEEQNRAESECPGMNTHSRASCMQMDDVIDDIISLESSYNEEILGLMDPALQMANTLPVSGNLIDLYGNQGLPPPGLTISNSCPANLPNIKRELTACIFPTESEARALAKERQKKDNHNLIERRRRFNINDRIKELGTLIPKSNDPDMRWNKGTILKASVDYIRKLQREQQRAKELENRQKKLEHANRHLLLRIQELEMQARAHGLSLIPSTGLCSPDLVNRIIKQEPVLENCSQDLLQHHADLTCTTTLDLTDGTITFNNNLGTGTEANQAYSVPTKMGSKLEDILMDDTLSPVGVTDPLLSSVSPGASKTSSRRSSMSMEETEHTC
* marks the source's active call; other numbers are inactive results; · = not tested or not shown.

SMILES	FBW7 act	TEAD-YAP block	GPR151 ag	MITF inh
O=C(Cn1cnc2ccccc21)Nc1ccc(SC(F)F)cc1	0	34*	1	7
CCOC(=O)C1=C(C)NC(=O)NC1c1ccc(N(C)CC)cc1 (stereo unspecified)	0	-7	1	-7
CCCCSc1ccc(NC2=NS(=O)(=O)c3ccccc32)cc1	0	-2	1	14
Cc1ccc2oc(-c3ccc(NC(=O)C(F)(F)F)cc3)nc2c1	0	71*	-5	2
Cn1c(=NC(=O)CN2C(=O)CCC2=O)sc2cc(F)cc(F)c21	0	1	2	-3
O=C(CSc1cccc2cccnc12)N1CCCCC1	0	-19	0	-8
Cc1ccnc(NC(c2ccc(Cl)cc2)c2ccc3cccnc3c2O)c1 (stereo unspecified)	-1	84*	1	13
O=C(NCc1ccc(C(=O)NCCc2ccccn2)cc1)Nc1ccc(-c2cn[nH]c2)cc1	1.9*	3	1	26
CCn1c(C(N)c2cc(OC)c(OC)c(OC)c2)nc2cc(F)c(-c3ccnc(N)n3)cc21 (stereo unspecified)	0	-6	0	9
CC(C)CCNC(=O)c1cn(C)c2c(=O)n(-c3ccc(F)cc3)c(=O)[nH]c12	0	7	0	0
COc1ccc2c(c1)C(=NO)c1cc(OC)ccc1-2	0	-17	0	12
CC(C(=O)N/N=C/c1cc([N+](=O)[O-])ccc1O)n1nnc2ccccc21 (stereo unspecified)	0	6	-1	86*
CCOC(=O)c1c(C)oc2ccc(N(C(=O)c3ccncc3)S(=O)(=O)c3ccccc3)cc12	0	8	1	7
Nc1nc(Nc2ccncn2)nc2c1ncn2-c1ccccc1	4.2*	-10	0	-4
CCCCC(=O)Nc1c2c(nc3c1CCC3)CCCC2	0	-4	0	-6
CN1CCN(S(=O)(=O)c2ccc(Oc3ccccc3Cl)cc2)CC1	0	0	-1	-15
CCOc1ccccc1NC(=O)c1ccccc1NS(C)(=O)=O	0	10	0	-6
OCCNc1nc(-c2ccc(N3CCOCC3)nc2)nc2c1ncn2-c1ccsc1	0	34*	0	-2
CC(=O)Oc1ccc(C(=O)Nc2cccc(C(=O)NC(C)(C)C)c2)cc1	0	12	2	-1
OCCNc1nc(-c2csc3ccccc23)nc2c1ncn2-c1ccsc1	0	44*	0	7
COc1cc(/C=C/C(=O)c2ccccc2OC)ccc1OCC#N	0	58*	1	10
Cc1ncc(CO)c(/C=N/NC(=S)Nc2cccc(Cl)c2)c1O	-1	1	1	38
Cc1nc2cc(NC(=O)c3ccc4c(c3)OCCO4)ccc2s1	0	61*	-7	7
Oc1c(CN2CCCCCC2)cc(Cl)c2cccnc12	-1	51*	-1	46
CCOc1ccc(OCC)c(S(=O)(=O)N2CCN(c3ccc(F)cc3)CC2)c1	0	6	-1	18
SMILES	FBW7 act	TEAD-YAP block	GPR151 ag	MITF inh
O=C1CN(S(=O)(=O)c2ccc3[nH]c4c(c3c2)CCCC4)c2ccccc2N1	0	62*	1	-15
CN(C)C1=C/C(=N/S(=O)(=O)c2ccccc2)c2ccccc2C1=O	0	90*	2	59*
Cc1ccc2c(c1)-c1c(cnn1CC(=O)Nc1ccc(C)c(F)c1)CO2	0	-6	0	-10
C=CCN1CC(c2nc3ccccc3n2CCC)CC1=O (stereo unspecified)	0	3	1	9
O=C(NCc1nc(NCCCc2ccccc2)c2ccccc2n1)c1ccoc1	0	8	-1	-1
COc1ccccc1N=C1NN=C(c2ccccc2OC)CS1	0	-13	-1	0
COc1cc(Nc2nc(NC3CCC(O)CC3)nc3c2ncn3Cc2ccc(C(F)(F)F)cc2)cc(OC)c1OC (stereo unspecified)	0	47*	1	7
C=CCOC(=O)C1=C(C)NC(=O)NC1c1ccc(OCCC)cc1 (stereo unspecified)	1	55*	-2	3
CC1=C(C(=O)Nc2ccc(F)cc2)C(c2ccsc2)C2=C(CC(C)(C)CC2=O)N1 (stereo unspecified)	0	-7	1	-15
COc1cccc(-c2nnc(SCC(=O)Nc3cc(Cl)ccc3OC)n2-n2cccc2)c1	0	52*	1	6

Screening results as filed in PubChem BioAssay.
